# A selection: hits, their analogues and other compounds. The true share with any hit is near 2.4%.
# CHRM1 antagonist: human M1 muscarinic receptor antagonists, primary screen, CHO-K1 cells, Fluo-8 calcium fluorescence, 1536-well | AID 588852, 2011 | Muscarinic acetylcholine receptor M1 (Homo sapiens), P11229 | inhibition, % at 3 µM | CHO-K1 hM1, ACh EC80 antagonist | 360,000 tested, 1.3% active;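 active = percent inhibition above its own plate's cutoff, namely the mean of that plate's compound wells plus 3 SD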;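 note: peak over basal fluorescence ratio during 140 s after agonist addition; 0% = ACh EC80 plus DMSO and 100% = DMSO alone without agonist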
# Target sequence (P11229 whole entry, looked up): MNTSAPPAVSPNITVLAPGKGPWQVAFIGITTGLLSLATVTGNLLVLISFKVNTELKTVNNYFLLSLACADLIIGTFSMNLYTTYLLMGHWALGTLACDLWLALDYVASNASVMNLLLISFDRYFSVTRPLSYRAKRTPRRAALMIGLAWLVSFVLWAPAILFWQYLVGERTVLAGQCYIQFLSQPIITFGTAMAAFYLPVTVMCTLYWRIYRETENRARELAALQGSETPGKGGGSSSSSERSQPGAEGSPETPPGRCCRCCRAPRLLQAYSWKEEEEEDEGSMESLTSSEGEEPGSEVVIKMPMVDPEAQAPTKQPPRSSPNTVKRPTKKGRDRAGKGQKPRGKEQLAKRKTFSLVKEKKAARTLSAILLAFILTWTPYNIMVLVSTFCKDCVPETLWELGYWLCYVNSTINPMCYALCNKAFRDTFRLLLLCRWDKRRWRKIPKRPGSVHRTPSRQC
# CHO-K1 Ca antag: nonselective inhibitor or artifact in parental CHO-K1 cells. ATP-induced calcium, Fluo-8 fluorescence. inhibition, % at 3 µM. 360,000 tested, 0.6% active;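 active = inhibition above a per-plate cutoff, the plate's mean sample inhibition plus 3 SD, cut at about 24% in these data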;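 note: 0% = DMSO plus EC80 ATP and 100% = DMSO alone without ATP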
# CHO-K1 Ca ag: counter-screen for M1 agonists: effect in parental CHO-K1 cells | Fluo-8 calcium fluorescence; scaled to maximal ATP response, vehicle zero | activation, % at 3 µM | 360,000 tested, 0.48% active; in the data active = activation above about 15%;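 note: untransfected CHO-K1 host cells lacking M1 receptor as counterscreen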
# M1 PAM: human M1 muscarinic receptor positive allosteric modulators, primary screen, CHO-K1 cells, Fluo-8 calcium fluorescence, 1536-well | Muscarinic acetylcholine receptor M1 (Homo sapiens), P11229 | CHO-K1 hM1, ACh EC20; 0% = ACh EC20, 100% = maximal ACh | activation, % at 3 µM | 360,000 tested, 0.088% active | AID 588819, 2011; in the data active = activation above about 19%, passing the limit was not always enough
# CHO-K1 Ca PAM: nonselective calcium activators in parental CHO-K1 cells, primary screen, counter-screen for M1 PAM project, cell-based, Fluo-8 calcium fluorescence, full deck, 1536-well | ATP EC20; 0% at ATP EC20, 100% at ATP max | activation, % at 3 µM | 360,000 tested, 0.02% active;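 active = activation above the run cutoff, the mean activation of all test compounds plus 3 SD, cut at about 40% in these data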;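 note: peak over basal fluorescence ratio in a 140 s read after ATP addition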
# M1 ag: human M1 muscarinic receptor agonists, primary screen, Fluo-8 calcium fluorescence, CHO-K1 cells, HTS. Muscarinic acetylcholine receptor M1 (Homo sapiens), P11229. CHO-K1 hM1, agonist mode; 0% DMSO, 100% acetylcholine EC100. activation, % at 3 µM. 360,000 tested, 0.33% active. AID 588814, 2011;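 active = activation above the run's mean compound activation plus 3 SD, cut at about 16% in these data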;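 note: peak over basal fluorescence ratio within a 140 s kinetic read after compound addition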
# Starred values were filed as active, the others as inactive.
SMILES,CHRM1 antagonist,CHO-K1 Ca antag,CHO-K1 Ca ag,M1 PAM,CHO-K1 Ca PAM,M1 ag
CN(C)CC/C=C1/c2cc(F)ccc2Sc2ccc(Cl)cc21,99.4*,-2.3,3.3,-26.8,15.3,-7.3
CSc1ccccc1OCc1cc(C(=O)N2CCC(c3ccncc3)CC2)no1,41.1*,16.5,11.4,-16.4,-5.0,-2.0
CC(=O)N1CCN(Cc2nc3cc(NC(=O)c4ccccc4)ccc3n2C)CC1,-5.2,8.9,0.5,-5.1,-3.0,-1.2
CC1=[N+](C)N(c2ccccc2)C(=O)C1N=C/C=C/c1ccccc1 (configuration not stated),98.9*,-5.0,0.9,-26.0,9.2,-7.1
CCOC(=O)N1CCN(C(=O)c2c[nH]c3ccc(S(=O)(=O)N(C)c4ccccc4C)cc3c2=O)CC1,-6.9,58.1*,1.2,7.0,5.5,-2.4
CCc1nc2ccc(C(=O)NCCNC(C)=O)cn2c1N(C)CCCc1ccccc1,12.5,-16.0,2.6,-20.9,14.3,-6.4
Nc1ccc(S(=O)(=O)Nc2nc(-c3ccccc3)cc(-c3ccccc3)n2)cc1,-12.6,-9.8,7.2,11.0,13.8,-1.6
CCN(CC)CC#Cc1ccc(C)cc1,2.7,-1.2,0.8,-1.6,3.7,-4.9
COc1ccccc1CCC(=O)OCC(=O)c1c(N)n(CC(C)C)c(=O)n(C)c1=O,31.1,13.7,16.9*,-13.6,-7.3,0.6
CCCc1ccc(NC(=O)C2CCCN(c3cnccn3)C2)cc1 (configuration not stated),3.1,-8.8,2.8,0.4,9.1,-3.9
COc1cccc(C2CC(c3ccc(C)cc3)=NN2C(=O)c2ccccc2F)c1OC (configuration not stated),-17.9,-7.6,0.0,12.0,6.8,-2.0
COc1ccc(C(=O)Nc2cccc3c2C(=O)NC3=O)cc1S(=O)(=O)N1CCOCC1,7.5,8.0,-0.3,-1.0,-1.3,-4.3
CC(=C/c1ccccc1)/C=N/n1cnnc1,0.2,1.2,1.7,0.9,15.4,22.1*
Nc1ccc2c3c(cccc13)C(=O)N(c1ccccc1)C2=O,52.0*,25.7*,50.2*,-24.4,-19.9,121.4*
Cc1ccccc1NC(=O)COc1coc(CN2CCCc3ccccc32)cc1=O,-9.4,-9.7,3.9,26.3*,2.3,-1.4
Cc1onc(-c2c(F)cccc2Cl)c1C(=O)Nc1cc(S(=O)(=O)N2CCCCC2)ccc1O,47.2*,26.0*,3.8,-21.3,-18.9,-3.3
CC1=C(C(=O)Nc2cccnc2)C(c2ccc3c(c2)OCO3)C2=C(CCCC2=O)N1 (configuration not stated),-19.8,-4.6,-0.1,3.8,13.0,-2.9
CCOc1ccc(S(=O)(=O)n2nc(C)c(S(=O)(=O)N3CCOCC3)c2C)cc1,0.7,-9.9,1.2,4.7,9.7,-3.8
COc1ccc(NC(=O)CCN2CCN(S(=O)(=O)c3cc(Cl)ccc3Cl)CC2)cc1,-8.1,-44.4,9.9,-0.1,57.5*,8.7
Cc1ccc(SC[C@H](c2ccccc2)N2CCN(C)CCC2=O)cc1,32.7*,-3.9,0.6,-28.3,-2.3,-13.2
CC(=O)c1ccc(N2CCN(S(=O)(=O)c3ccc4c(c3)CC(C)N4C(C)=O)CC2)cc1 (configuration not stated),36.5*,23.5,14.3,-13.4,3.3,1.6
Cc1ccc(NS(=O)(=O)c2cccc3nsnc23)cc1C,39.8*,4.4,1.1,-26.4,-4.6,-7.5
O=C(Nc1ccc(F)cc1)c1nc[nH]c1C(=O)Nc1ccc([N+](=O)[O-])cc1,-1.0,-10.8,2.0,0.5,8.4,-4.2
C(=NN1CCCCCC1)c1ccc2ccccc2n1,-12.6,-15.6,0.9,-0.7,14.0,-8.0
COc1ccc(C(C)=O)cc1COC(=O)CNC(=O)c1ccc(F)cc1,1.6,0.2,1.6,-3.6,5.2,-5.1
SMILES,CHRM1 antagonist,CHO-K1 Ca antag,CHO-K1 Ca ag,M1 PAM,CHO-K1 Ca PAM,M1 ag
COc1ccc(C(=O)N2CCN(S(=O)(=O)c3ccc(F)cc3)CC2)cc1OC,-6.5,9.0,20.2*,11.8,6.7,-7.8
CC(c1ccccc1)n1c(N2CCNCC2)nc2c1c(=O)[nH]c(=O)n2C (configuration not stated),69.5*,12.3,-0.2,3.4,-17.1,1.5
Cc1ccc(C(=O)N(CC(C)C)c2nc3ccccc3s2)o1,-7.0,-17.2,1.3,0.6,10.5,-2.9
O=C(COc1ccccc1)NC(=S)Nc1cccc2c(O)cccc12,2.5,-5.9,6.9,3.2,4.7,19.1*
Cn1c(=O)c2[nH]c(Cc3cccc(O)c3)nc2n(C)c1=O,-15.9,-10.7,0.4,5.2,11.7,-4.4
Cc1ccc(NC(=O)c2nc(S(=O)(=O)Cc3ccccc3C)ncc2Cl)cc1C,9.7,26.0*,-0.1,6.8,-20.5,-2.9
CCCCNc1c(-c2ccc(SC(C)CC)c(OC)c2)nc2ccc(C)cn12 (configuration not stated),43.9*,8.8,2.2,-21.9,0.3,-7.1
CN1CCC(Oc2ccccc2Sc2ccc(C(F)(F)F)cc2)CC1,63.5*,-5.3,0.7,-24.4,13.8,-10.5
COc1cc(N=c2c([N+](=O)[O-])nn(-c3ccc4c(c3)OCCO4)n2O)cc(OC)c1,-5.3,-9.7,1.7,2.3,13.4,-4.1
CN(C)S(=O)(=O)c1cccc(C(=O)OCC(=O)Nc2sccc2C(N)=O)c1,37.2*,20.3,20.9*,-12.4,-5.8,3.2
CC1=[N+](CC(=O)NC(C)(C)C)CCc2ccccc21,-0.2,-14.5,2.1,3.6,30.1,-10.6
COCCNC(=O)C1CCC(Cn2c(=S)[nH]c3ccccc3c2=O)CC1 (configuration not stated),0.9,30.1*,0.1,2.2,-2.0,1.0
Cc1ccc(CN2C(=O)CCC2C(=O)NCCN2CCOCC2)cc1 (configuration not stated),-12.3,-2.8,-0.1,7.3,11.6,-4.6
Clc1ccccc1OCCCCN1CCNCC1,-19.7,3.8,0.2,10.7,-6.0,-7.8
CC(=O)N1CCN(S(=O)(=O)c2c(C)n(C)c(=O)n(C)c2=O)CC1,-9.9,-7.3,1.1,9.3,7.1,-1.1
Cn1c(CCN2CCCCC2)nc2cc(NS(=O)(=O)c3ccccc3)ccc21,22.2,12.5,0.1,-11.4,-6.9,2.3
CCOc1ccccc1NC(=O)CC1(CC(=O)N2CCOCC2)CCCC1,-15.7,-6.8,0.8,9.4,-12.9,-0.6
CSc1cccc(NC(=O)c2c(Cl)cnn2C)c1,-9.0,-8.6,-0.5,7.8,-6.6,-9.8
